Laboratory results reported in PubChem BioAssay AID624160 (National Center for Advancing Translational Sciences (NCATS), 2012).
The list shows a part of the results. Results filed as inconclusive are left out. The source made the active and inactive calls. Calls come from the whole dose curve; as a rule, active = well fitted inhibition curve with a large enough effect; inconclusive = small, poorly fitted or top-dose-only effect; inactive = no such curve, though single readings can be large or run the other way.

Target: Histone-lysine N-methyltransferase 2A (Homo sapiens) (UniProt Q03164)
Sequence (Q03164 whole entry, looked up, the tested form may be a part): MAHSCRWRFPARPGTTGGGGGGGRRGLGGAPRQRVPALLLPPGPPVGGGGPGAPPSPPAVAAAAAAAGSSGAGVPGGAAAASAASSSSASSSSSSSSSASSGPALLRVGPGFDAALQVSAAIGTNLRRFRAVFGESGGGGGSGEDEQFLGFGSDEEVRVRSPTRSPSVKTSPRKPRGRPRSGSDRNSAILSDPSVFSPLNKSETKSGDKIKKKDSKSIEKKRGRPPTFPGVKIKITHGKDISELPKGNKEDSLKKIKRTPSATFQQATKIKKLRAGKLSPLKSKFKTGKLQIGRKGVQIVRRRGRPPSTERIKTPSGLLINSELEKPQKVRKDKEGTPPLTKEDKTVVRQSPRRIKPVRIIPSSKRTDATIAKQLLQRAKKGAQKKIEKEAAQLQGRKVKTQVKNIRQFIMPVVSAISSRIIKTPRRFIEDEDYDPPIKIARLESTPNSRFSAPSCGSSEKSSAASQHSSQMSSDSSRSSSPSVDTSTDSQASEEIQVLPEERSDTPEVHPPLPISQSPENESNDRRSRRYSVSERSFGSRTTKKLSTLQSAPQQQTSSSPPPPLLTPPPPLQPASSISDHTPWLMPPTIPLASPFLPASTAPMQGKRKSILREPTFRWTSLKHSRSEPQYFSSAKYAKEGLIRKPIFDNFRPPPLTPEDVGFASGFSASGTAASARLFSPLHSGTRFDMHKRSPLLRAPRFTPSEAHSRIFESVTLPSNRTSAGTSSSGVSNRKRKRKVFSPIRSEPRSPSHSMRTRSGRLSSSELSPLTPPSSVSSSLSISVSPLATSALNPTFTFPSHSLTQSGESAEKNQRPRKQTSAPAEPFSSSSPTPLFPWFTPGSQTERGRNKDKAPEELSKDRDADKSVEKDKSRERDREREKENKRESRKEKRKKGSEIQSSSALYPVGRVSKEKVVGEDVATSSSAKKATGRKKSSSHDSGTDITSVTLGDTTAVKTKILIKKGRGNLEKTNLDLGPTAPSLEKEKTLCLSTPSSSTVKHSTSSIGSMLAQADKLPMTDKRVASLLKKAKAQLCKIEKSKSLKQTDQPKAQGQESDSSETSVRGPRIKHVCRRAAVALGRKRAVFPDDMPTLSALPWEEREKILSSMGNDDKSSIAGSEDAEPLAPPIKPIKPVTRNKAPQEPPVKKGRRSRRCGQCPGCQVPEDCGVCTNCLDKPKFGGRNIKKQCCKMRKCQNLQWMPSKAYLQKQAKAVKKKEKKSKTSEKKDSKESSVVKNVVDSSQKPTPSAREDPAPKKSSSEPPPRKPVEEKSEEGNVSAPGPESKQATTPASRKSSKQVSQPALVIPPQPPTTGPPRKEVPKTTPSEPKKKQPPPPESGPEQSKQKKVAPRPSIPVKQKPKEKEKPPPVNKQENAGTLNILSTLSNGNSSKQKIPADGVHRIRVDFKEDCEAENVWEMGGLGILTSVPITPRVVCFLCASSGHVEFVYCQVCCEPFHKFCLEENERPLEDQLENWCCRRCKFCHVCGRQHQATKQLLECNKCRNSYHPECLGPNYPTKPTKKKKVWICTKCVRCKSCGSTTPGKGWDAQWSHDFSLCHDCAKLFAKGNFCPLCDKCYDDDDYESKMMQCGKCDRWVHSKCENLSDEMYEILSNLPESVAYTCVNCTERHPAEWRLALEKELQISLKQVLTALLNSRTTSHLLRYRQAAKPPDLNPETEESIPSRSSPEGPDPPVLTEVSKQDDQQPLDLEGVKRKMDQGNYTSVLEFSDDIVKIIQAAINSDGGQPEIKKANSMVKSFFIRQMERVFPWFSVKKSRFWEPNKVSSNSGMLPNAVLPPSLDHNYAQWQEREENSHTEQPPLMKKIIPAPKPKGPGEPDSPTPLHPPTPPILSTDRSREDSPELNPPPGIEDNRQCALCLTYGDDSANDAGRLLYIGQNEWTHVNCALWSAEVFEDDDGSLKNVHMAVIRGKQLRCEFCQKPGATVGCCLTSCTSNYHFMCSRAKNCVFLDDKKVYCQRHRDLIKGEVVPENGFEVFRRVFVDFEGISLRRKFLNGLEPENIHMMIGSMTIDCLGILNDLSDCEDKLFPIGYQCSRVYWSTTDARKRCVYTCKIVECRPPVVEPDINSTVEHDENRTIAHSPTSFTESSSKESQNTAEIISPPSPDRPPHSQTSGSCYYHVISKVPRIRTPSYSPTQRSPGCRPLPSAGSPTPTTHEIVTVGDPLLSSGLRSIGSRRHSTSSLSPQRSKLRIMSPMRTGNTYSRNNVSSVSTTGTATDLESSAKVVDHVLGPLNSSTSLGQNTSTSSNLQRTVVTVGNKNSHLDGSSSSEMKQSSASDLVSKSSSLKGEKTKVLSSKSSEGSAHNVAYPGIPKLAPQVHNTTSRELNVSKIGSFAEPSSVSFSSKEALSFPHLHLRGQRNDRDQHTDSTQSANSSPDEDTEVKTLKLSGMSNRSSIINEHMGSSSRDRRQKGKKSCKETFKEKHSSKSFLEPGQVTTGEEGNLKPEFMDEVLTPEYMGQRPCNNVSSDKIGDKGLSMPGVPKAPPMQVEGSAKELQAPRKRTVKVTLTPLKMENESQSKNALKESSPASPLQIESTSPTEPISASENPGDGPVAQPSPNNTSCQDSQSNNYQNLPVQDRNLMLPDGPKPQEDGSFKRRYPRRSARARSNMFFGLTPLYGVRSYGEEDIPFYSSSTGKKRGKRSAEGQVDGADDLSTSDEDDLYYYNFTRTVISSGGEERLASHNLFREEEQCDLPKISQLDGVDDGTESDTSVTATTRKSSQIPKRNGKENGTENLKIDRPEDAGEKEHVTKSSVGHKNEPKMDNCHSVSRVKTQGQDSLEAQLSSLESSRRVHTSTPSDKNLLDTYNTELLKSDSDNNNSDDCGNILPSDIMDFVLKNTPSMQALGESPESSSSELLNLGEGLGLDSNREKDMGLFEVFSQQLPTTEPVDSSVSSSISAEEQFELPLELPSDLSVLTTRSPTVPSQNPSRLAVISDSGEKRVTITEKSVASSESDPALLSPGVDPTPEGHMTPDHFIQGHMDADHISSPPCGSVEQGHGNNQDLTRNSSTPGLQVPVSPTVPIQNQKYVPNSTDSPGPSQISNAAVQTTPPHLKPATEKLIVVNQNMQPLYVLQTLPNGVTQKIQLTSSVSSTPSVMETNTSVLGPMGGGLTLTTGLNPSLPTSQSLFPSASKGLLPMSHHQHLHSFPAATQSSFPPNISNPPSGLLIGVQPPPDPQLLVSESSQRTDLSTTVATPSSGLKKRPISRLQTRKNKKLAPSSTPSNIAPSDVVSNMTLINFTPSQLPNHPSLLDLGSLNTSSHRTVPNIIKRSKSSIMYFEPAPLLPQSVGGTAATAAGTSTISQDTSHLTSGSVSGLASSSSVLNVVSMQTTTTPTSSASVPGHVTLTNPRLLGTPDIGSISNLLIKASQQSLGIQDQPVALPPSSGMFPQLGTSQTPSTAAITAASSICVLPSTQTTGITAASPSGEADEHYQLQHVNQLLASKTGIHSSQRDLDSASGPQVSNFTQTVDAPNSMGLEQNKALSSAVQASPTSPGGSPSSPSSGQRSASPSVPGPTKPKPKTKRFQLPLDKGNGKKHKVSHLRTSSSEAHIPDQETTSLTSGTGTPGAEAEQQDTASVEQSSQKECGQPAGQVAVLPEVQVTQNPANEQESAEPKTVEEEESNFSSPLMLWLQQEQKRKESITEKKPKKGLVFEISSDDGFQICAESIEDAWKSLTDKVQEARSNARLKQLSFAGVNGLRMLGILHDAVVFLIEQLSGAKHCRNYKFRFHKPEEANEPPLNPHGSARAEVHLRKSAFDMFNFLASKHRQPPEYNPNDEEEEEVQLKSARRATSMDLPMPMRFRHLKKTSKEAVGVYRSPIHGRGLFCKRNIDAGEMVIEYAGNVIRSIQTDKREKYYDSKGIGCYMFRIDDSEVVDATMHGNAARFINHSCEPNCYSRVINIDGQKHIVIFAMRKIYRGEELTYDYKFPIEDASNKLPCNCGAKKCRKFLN
Assay: qHTS Fluorescence Polarization (FP) Assay for Inhibitors of MLL CXXC domain - DNA interaction: Fluorescein FP; note: nearly all actives have a fitted effect of over 80% in size
Settings: MLL CXXC-DNA binding
Description: The MLL (Mixed Lineage Luekemia) gene is involved in chromosomal translocation that results in either acute lymphoid leukemia (ALL) or acute myeloid leukemia (AML). Chromasomal translocation of MLL gene is responsible for the fusion of N-terminal MLL to more than 60 different partner genes in frame. Many of the MLL partner genes contain transcription activation domains or function as transcriptional activators. Despite the heterogeneity of fusion partners, the N-terminus of MLL fusion proteins always consists of the N-terminal menin binding motif and the CXXC domain. The MLL-CXXC domain specifically recognizes unmethylated CpG sequences of the HOX-A gene. Disruption of the MLL-CXXC and HOX-A gene interaction leads to down regulation of HOX-A gene expression and may potentially reverse leukemogenesis. We have miniaturized and optimized an in-vitro assay to screen for inhibitors of the MLL-CXXC domain and HOX-A DNA interaction, which could have utility in MLL fusion leukemias.
This is a hit validation assay that tests this hits identified in the primary screen in this secondary screen, using flurescein FP as a read-out.
NIH Molecular Libraries Probe Production Network [MLPCN]
NIH Chemical Genomics Center [NCGC]
PI Name: John Bushweller, University of Virgina
The affinity purified MLL-CXXC domain, unlabeled HOX-A9 DNA strand, fluorescein (FLSN) labeled HOX-A9 DNA strand were kindly supplied by the laboratory of Dr. John Bushweller, University of Virginia. All reagents were stored in single use aliquots at -80C.
Assay buffer: 50 mM TRIS-HCl pH 7.5, 50 mM NaCl, 1 mM DTT. Add 0.05% BSA prior to reaction setup.
1.Dispense 1 ul of a 7 uM MLL-CXXC solution prepared in assay buffer into column 1-48.
2.Transfer 23 nl of compounds and unlabeled HOX-A9 per well.
3.Incubate for 5 minutes at ambient.
4.Dispense 1ul of a 50 nM FLSN-HOX-A9 solution prepared in assay buffer into columns 1-48
5.Centrifuge for 30 seconds at 1000 RPM.
6.Incubate for 30 minutes at ambient.
7.Read using the Envision reader fluorescent polarization protocol.
Potency is the fitted concentration of half-maximal effect.

Potency, active:
CCOC(=O)/C(N=Nc1cc(C(=O)O)cc(C(=O)O)c1)=C(\O)CCl 6.33 µM, COc1cc(/C=C2/C(=O)NN(c3ccc(F)cc3)C2=O)cc([N+](=O)[O-])c1O 71.1 µM, COc1ccc(-c2onc3ccc(C(C)=O)cc23)cc1 10 µM, O=C1NN(c2ccccc2)C(=O)/C1=C/c1ccc(-c2cccc(C(=O)O)c2)o1 100 µM, COc1ccc(S(=O)(=O)/N=C2\C=C(NS(=O)(=O)c3ccccc3)C(=O)c3ccccc32)cc1 50.3 µM
